# Source: the supplement of paper PMC10849652
# Targets with a hit are over-represented here; the source holds about 7,900 in all. About 0.6% of all pairs of compound and target were hits. Unmarked numbers belong to inactive results.
# Compound: c1cn2cc(-c3ccc4cn[nH]c4c3)nc(Nc3ccc(N4CCOCC4)cc3)c2n1 [entospletinib]
# Assay: log2 fold change, soluble protein after heating vs DMSO (PISA); higher = thermal stabilisation; K562 cells, 10 uM, 30 min; active = over 0.2 and 3.5 SD of the protein, either way, in both replicates (recomputed)
# Summary of the method: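 Values are thermal stability changes relative to control samples and are taken from duplicates. They are stated as log2 fold changes. Before quantification by TMTpro 16plex LC-MS/MS with equalised channel sums, K562 cells at 2×10^6 cells/mL were treated with 10 μM compound for 30 min, heated in aliquots for 3 min across 48°C-58°C, pooled, extracted in PBS with 0.5% NP-40 at 4°C, and centrifuged at 21,000xg for 90 min to give the soluble supernatant.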
# Sequence of UniProt Q8N4L2 (Q8N4L2 whole entry, looked up): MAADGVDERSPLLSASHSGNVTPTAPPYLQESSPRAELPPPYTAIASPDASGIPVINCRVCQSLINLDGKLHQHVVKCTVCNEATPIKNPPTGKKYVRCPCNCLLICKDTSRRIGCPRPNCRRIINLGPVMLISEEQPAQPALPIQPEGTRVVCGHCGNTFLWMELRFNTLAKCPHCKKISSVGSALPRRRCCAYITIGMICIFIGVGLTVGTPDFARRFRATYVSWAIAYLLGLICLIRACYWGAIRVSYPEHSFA
# Sequence of UniProt Q9BZL4 (Q9BZL4 whole entry, looked up): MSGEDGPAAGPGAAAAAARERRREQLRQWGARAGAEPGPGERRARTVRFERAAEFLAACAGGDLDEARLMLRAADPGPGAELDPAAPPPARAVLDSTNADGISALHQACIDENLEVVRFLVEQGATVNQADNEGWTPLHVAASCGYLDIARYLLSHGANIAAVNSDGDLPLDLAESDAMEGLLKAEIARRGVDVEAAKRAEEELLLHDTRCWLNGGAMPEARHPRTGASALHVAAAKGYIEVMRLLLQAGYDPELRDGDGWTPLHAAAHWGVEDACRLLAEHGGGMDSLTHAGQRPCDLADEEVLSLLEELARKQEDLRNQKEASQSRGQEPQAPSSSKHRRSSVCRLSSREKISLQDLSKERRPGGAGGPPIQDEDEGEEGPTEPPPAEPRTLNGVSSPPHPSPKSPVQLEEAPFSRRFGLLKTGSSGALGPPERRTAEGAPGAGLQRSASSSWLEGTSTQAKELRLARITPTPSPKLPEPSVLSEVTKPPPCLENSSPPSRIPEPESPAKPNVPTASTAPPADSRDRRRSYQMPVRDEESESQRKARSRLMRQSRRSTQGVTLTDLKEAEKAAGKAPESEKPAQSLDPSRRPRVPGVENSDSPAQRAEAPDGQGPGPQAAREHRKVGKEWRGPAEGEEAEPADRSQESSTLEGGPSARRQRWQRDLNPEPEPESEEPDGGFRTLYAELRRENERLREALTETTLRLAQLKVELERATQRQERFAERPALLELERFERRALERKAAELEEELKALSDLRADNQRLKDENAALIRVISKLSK
# Sequence of UniProt P50897 (P50897 whole entry, looked up): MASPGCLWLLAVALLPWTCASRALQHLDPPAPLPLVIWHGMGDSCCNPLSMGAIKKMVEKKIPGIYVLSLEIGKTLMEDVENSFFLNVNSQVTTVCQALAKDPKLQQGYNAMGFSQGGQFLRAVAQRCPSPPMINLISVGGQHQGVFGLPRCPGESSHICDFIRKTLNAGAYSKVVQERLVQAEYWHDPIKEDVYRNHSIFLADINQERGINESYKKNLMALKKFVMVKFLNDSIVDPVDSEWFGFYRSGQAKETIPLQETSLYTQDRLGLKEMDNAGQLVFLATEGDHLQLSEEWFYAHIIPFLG
# Sequence of UniProt Q9NYI0 (Q9NYI0 whole entry, looked up): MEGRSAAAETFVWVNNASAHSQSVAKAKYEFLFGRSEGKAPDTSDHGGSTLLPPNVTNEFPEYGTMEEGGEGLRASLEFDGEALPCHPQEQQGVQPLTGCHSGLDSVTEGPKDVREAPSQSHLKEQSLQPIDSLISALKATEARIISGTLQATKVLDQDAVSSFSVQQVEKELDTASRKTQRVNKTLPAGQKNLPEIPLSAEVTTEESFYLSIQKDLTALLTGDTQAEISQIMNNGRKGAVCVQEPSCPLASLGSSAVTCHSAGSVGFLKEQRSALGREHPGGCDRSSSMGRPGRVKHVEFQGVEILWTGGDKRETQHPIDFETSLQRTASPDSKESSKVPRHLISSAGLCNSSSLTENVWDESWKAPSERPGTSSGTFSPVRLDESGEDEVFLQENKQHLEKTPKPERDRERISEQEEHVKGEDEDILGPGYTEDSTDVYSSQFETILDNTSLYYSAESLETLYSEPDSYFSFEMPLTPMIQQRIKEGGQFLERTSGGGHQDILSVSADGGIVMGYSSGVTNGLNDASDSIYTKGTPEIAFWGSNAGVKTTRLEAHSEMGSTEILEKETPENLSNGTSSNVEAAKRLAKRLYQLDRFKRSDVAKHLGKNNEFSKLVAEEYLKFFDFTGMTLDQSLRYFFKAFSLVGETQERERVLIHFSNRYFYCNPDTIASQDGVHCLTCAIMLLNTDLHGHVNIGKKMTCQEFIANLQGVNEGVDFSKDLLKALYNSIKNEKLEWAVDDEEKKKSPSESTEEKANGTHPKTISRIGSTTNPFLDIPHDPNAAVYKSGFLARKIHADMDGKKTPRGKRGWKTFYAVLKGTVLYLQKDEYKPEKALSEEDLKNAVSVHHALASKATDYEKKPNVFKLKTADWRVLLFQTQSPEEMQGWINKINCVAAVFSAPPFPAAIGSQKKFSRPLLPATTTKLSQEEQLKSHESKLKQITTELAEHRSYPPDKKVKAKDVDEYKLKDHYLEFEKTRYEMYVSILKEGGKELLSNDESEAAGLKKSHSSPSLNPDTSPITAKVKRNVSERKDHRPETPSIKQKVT
# Sequence of UniProt Q13362 (Q13362 whole entry, looked up): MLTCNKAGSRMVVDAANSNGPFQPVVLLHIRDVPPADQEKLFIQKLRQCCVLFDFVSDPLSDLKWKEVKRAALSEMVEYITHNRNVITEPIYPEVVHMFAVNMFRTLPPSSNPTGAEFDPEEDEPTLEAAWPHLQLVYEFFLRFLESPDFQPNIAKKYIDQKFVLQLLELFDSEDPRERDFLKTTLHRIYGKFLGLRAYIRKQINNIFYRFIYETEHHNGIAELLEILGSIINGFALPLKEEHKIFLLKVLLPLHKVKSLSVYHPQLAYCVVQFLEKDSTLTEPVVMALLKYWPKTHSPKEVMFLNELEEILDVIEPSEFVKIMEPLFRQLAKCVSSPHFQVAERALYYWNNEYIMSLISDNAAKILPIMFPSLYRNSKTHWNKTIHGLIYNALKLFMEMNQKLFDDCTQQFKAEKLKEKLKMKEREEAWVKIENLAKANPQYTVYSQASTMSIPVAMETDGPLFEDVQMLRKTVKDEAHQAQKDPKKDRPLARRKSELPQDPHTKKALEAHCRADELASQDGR
# Sequence of UniProt O15067 (O15067 whole entry, looked up): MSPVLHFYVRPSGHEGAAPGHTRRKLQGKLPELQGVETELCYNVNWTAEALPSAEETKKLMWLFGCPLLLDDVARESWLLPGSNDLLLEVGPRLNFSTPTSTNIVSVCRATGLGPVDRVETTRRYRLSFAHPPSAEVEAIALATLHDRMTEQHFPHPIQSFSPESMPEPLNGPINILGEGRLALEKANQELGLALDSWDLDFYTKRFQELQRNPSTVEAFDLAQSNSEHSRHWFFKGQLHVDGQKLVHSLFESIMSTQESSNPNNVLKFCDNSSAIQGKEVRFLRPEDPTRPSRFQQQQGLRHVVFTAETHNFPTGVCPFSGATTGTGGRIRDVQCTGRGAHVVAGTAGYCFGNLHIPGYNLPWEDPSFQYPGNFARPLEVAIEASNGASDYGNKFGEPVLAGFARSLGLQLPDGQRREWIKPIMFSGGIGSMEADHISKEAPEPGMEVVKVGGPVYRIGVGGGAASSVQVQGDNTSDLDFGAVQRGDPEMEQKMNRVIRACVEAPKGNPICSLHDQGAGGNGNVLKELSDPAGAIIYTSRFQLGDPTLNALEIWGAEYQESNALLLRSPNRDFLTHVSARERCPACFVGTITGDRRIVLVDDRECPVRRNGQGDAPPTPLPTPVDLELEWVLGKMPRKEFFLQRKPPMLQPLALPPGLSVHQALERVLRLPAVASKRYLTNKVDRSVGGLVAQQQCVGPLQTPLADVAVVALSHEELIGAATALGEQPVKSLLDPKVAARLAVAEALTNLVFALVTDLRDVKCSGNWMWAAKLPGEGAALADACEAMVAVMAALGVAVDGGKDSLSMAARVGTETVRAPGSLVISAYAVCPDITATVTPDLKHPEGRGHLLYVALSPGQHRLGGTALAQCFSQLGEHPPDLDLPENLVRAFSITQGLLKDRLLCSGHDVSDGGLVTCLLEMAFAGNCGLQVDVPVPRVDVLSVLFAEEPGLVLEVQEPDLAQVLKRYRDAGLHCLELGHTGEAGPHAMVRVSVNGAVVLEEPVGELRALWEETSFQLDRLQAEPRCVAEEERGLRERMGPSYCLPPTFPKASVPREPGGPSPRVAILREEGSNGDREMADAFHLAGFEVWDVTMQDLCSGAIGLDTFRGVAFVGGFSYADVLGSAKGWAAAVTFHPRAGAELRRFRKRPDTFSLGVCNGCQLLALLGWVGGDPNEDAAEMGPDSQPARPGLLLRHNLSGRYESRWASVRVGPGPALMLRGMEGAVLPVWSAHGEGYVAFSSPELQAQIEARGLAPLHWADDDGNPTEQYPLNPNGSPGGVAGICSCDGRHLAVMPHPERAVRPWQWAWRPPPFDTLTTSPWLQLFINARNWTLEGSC
# Sequence of UniProt P48426 (P48426 whole entry, looked up): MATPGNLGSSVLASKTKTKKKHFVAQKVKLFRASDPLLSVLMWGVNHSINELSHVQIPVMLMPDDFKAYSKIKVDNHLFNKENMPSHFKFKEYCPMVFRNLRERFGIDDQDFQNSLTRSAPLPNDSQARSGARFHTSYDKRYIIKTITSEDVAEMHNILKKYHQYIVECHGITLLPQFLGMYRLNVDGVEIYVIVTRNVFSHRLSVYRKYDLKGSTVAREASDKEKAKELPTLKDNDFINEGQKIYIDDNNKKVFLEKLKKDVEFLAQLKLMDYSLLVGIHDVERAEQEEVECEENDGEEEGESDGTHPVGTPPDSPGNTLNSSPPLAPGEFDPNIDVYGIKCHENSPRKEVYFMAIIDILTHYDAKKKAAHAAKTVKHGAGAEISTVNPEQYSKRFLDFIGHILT
row,Target,log2 fold change
1,PMPCA (UniProt Q10713),-0.046
2,PLEKHM2 (UniProt Q8IWE5),-0.051
3,PCNX1 (UniProt Q96RV3),0.179
4,PPP1R12C (UniProt Q9BZL4),0.038
5,POLD1 (UniProt P28340),0.001
6,PRKACB isoform 2 (UniProt P22694),-0.019
7,PPP2R5C isoform 2 (UniProt Q13362),-0.041
8,PIP4K2A (UniProt P48426),-0.049
9,PPT1 (UniProt P50897),0.057
10,PSD3 (UniProt Q9NYI0),-0.013
11,PSMA3 (UniProt H0YJ03),-0.059
12,PSME4 (UniProt Q14997),-0.003
13,PRIM2 (UniProt P49643),0
14,PFAS (UniProt O15067),-0.399 (active)
15,PIP4P2 (UniProt Q8N4L2),0.115
